Screens deposited in PubChem BioAssay by The Scripps Research Institute Molecular Screening Center.
TEAD-YAP block = TEAD-YAP interaction inhibition; HEK-TIYL cells, TEAD-Gal4/YAP UAS-luciferase luminescence; inhibition, % at 9.12 µM; 640,000 compounds, 1.4% hits; AID 1259422; in the data active = inhibition above about 32%;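 also: 0% = median of test compound wells and 100% = reference inhibitor wells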
FBW7 act = activators of human E3 ligase FBW7. normalized activity (activation), % at 26.1 µM. 650,000 compounds, 0.13% hits. Q969H0. AlphaScreen FBW7–phospho-cyclin E peptide binding, activator screen; in the data active = normalized activity above about 1.9%;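 also: purified mutant Fbw7 with reduced substrate affinity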
Target sequence (Q969H0 whole entry, looked up): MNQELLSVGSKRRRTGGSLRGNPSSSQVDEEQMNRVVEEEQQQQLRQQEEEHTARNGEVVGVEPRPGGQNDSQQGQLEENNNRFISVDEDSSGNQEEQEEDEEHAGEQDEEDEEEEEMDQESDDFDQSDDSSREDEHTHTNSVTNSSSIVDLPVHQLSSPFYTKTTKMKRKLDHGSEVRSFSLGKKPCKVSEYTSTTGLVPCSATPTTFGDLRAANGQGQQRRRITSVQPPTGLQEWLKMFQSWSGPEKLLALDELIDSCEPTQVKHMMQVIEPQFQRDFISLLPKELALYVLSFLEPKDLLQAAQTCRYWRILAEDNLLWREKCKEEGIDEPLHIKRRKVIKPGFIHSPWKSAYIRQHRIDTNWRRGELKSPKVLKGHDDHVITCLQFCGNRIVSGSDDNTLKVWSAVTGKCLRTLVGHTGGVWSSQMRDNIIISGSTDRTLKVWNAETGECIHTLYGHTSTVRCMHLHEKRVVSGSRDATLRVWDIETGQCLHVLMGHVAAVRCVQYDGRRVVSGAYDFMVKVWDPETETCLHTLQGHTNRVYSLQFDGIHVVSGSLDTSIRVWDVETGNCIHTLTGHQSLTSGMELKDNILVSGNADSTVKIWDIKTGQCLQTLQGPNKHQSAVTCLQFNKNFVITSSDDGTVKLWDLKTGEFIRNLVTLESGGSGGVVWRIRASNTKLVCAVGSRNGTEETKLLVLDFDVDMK
GPR151 activ = human GPR151 activation. PathHunter beta-arrestin GPR151 cells, luminescence. activation, % at 11.2 µM. 650,000 compounds, 1% hits. AID 1508602; in the data active = activation above about 4.9%;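 also: 0% = median of compound wells and 100% = cells with positive control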
MITF primary = human MITF inhibition, primary screen. inhibition, % at 2.6 µM. O75030. AlphaScreen MITF homodimerization, bead proximity signal. 650,000 compounds, 0.91% hits; in the data active = inhibition above about 50%;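 also: 0% = vehicle wells with protein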
* = called active by the depositor. Hits are enriched below; roughly 3.5% of the tested compounds scored in any of these assays.

SMILES	TEAD-YAP block	FBW7 act	GPR151 activ	MITF primary
CCOC(=O)c1ccc(NC(=O)c2cn(-c3ccccc3)nc2-c2ccc(F)cc2)cc1	2	0	-1	8
COc1cc([N+](=O)[O-])ccc1NC1=CC(=O)CC(C)(C)C1	-3	0	1	-2
CCOC(=O)C1=C(CN2CCCc3ccccc32)NC(=O)NC1c1ccc(C)cc1 (stereo not given)	61*	0	1	-3
O=C1CCCC2=C1C(c1cc(Br)ccc1O)C1C(=O)c3ccccc3C1=N2 (stereo not given)	50*	0	3	16
CCN(c1ccc2nonc2c1[N+](=O)[O-])c1cccc2ccccc12	-1	0	2	33
Cc1ncn(-c2ccc(Nc3ncc4cccc(-n5ccnc5)c4n3)cc2)n1	38*	5.7*	0	5
O=C1c2ccc([N+](=O)[O-])cc2C(=O)N1c1ccc(O)cc1	7	0	2	-5
COc1cc(/C(C#N)=C/c2ccco2)c([N+](=O)[O-])cc1OC	4	0	-1	-9
C/C(=N\NC(=O)COc1c(C)ccc(C)c1C)c1cccs1	4	0	0	12
C[C@@H]1CN(C(=O)Nc2cccc(Nc3nccc(-c4ccc(N5CCC(O)CC5)c(C#N)c4)n3)c2)C[C@H](C)O1	40*	1	-1	15
CC(=O)N1C(=O)C(=O)c2cc(Br)ccc21	7	1	-1	15
c1ccc2c(OCCCN3CCNCC3)cccc2c1	5	0	0	38
CC(=NCc1cccnc1)c1c(C)[nH]n(-c2nc3ccccc3s2)c1=O	42*	0	-8	8
CCCC(=O)NC(c1ccc(Cl)cc1)c1ccc2cccnc2c1O (stereo not given)	88*	-1	-1	25
O=C(CSc1ccc(-c2ccc3c(c2)OCO3)nn1)N1CCCC1	6	0	-1	1
O=C(/C=C/Nc1cccc(O)c1)c1ccc(Cl)cc1	97*	0	-1	5
c1csc(-c2cnc3ccc(NC4CCOCC4)nn23)c1	47*	0	-1	-8
CC1=C(C(=O)Nc2ccc(C)cc2C)C(c2cccc(Cl)c2)NC(=O)N1 (stereo not given)	9	0	1	5
COc1ccc(S(=O)(=O)N2CCSC2c2cc(OC)c(OC)cc2OC)cc1 (stereo not given)	43*	0	0	-3
COc1ccc(C2(C(=O)NCCc3ccccc3)CCOCC2)cc1	-7	0	-1	5
O=C(COCC(=O)N/N=C/c1ccc(Cl)cc1)N/N=C\c1ccc(Cl)cc1	8	0	2	-6
CCOc1ccc(Nc2nc(-c3ccc(OC)c(OC)c3)c(CC(=O)O)s2)cc1	34*	0	1	0
O=C(Cc1cn2ccsc2n1)N/N=C/c1ccc(O)c(O)c1O	-4	-1	0	78*
Cc1ccc2c(CC(=O)Nc3sc4c(c3C(N)=O)CCCC4)coc2c1	-5	0	-1	-8
OCC1CCCN1c1nccc(NCc2cccc(C(F)(F)F)c2)n1 (stereo not given)	43*	0	1	-4
SMILES	TEAD-YAP block	FBW7 act	GPR151 activ	MITF primary
O=C(CNc1ccccc1)N/N=C/c1cc([N+](=O)[O-])ccc1O	23	0	5	54*
COc1ccc(CN2CCN(C(=O)CC(C)C)CC2)c(OC)c1OC	7	0	0	40
COc1cccc(N2CCN(Cc3ccco3)CC2)c1	-6	0	-1	23
O=C(O)C1Nc2c(O)cccc2C2C=CCC12 (stereo not given)	-3	0	2	108*
CN1C(=O)/C(=C/c2ccccc2O)NC1=S	16	1	-1	1
Cc1c(C(=O)O)ccc2c1N[C@@H](c1cccc(Cl)c1)[C@H]1CC=C[C@@H]21	0	-1	0	76*
COc1cc(CNc2nccn3c(-c4ccc5ccccc5c4)cnc23)cc(OC)c1OC	-9	2.0*	-1	7
Nc1ccc2nc(-c3ccc(O)cc3)sc2c1	76*	0	-10	11
O=C(O)c1cc2c3c(c1)C1CC=CC1C(c1ccc(Br)cc1)N3CC1CC=CC21 (stereo not given)	-6	0	-1	72*
COc1cc(C(=O)N2N=C(c3ccccc3)CC2c2ccccc2)cc(OC)c1OC (stereo not given)	53*	0	0	-1
CCN1CCN(CCOc2ccc(C(=O)c3ccccc3)cc2)CC1	-3	0	-1	41
Cc1cc(NC2CCCCC2)nc(NCc2ccccc2)n1	43*	0	0	-9
COc1ccccc1N1CCN(Cc2ccco2)CC1	-5	0	-1	32
NC(=O)c1cc(-c2csc(Nc3ccc4c(c3)OCCO4)n2)ccc1O	-13	0	1	-8
